The values below come from PubChem BioAssay (Tox21).

Unmarked numbers belong to inactive results. Calls of active or inactive are those of the source. Calls come from the whole dose curve; as a rule, active = well fitted curve in the direction sought with a large enough effect in the repeat runs; inconclusive = weak or mixed curves; inactive = flat fitted curve, though single readings scatter.
% is set by controls: 0 for no effect and ±100 for the full control effect.

The nature of the experiment: qHTS assay to test for compound auto fluorescence at 535 nm (green) in HepG2 cells (AID 720675). The following applies: green autofluorescence 485/535 nm, 1 h; series mostly up to 91.3 µM. The text has this: National Center for Advancing Translational Sciences [NCATS]
NIH Chemical Genomics Center [NCGC]
U.S. Environmental Protection Agency [EPA]
National Institutes of Environmental Health Sciences [NIEHS]
National Toxicology Program [NTP]
U.S. Food and Drug Administration [FDA]
Compound auto fluorescence often interferes with screening of the compound library against various biological targets and signaling pathways. Some of these compounds may have fluorophoric properties. Such properties may interfere with the assay outputs resulting in false positives and/or negatives. To decrease such complications and ensure the compound activities are relevant in terms of biological response, the Tox21 10K compound library was screened for auto fluorescence.
From the fluorophores used as reporter signals in our screening assays, the auto fluorescence equivalencies of compounds against three fluorophores have been evaluated: Triamterene, Fluorescein and Rose Bengal sodium for blue, green and red fluorescence, respectively. The fluorescence intensities were measured using Excitation/Emission wavelengths at 405/460nm, 485/535nm and 540/590nm for blue, green and red labels, respectively. This assay includes the green fluorescence data.
Tox21 Assay Protocol Summary:
2,000 HepG2 cells in 5 uL of culture medium (MEM containing 10% FBS) per well were dispensed into black wall/clear bottom 1536-well plates using a Multidrop Combi Dispenser (ThermoFisher Scientific, Waltham, MA). The assay plates were incubated overnight at 37 C to allow cell attachment to the well bottom, followed by the transfer of 23 nL compound or DMSO vehicle by a pintool work station (Kalypsys , San Diego, CA). After the assay plates were incubated for 1 hr at 37 C and 5% CO2, fluorescence intensities in the assay plates were measured by an Envision (PerkinElmer, Shelton, CT) plate reader using three labels for measuring blue, green and red fluorescence at […] 460, 535 and 590 nm respectively.
In general terms: Quantitative high-throughput screening tests each substance at several concentrations.
Consider `O=C(O)C[C@H](NC(=O)OCc1ccccc1)C(=O)O`, for which the compound was classed as inactive.

Turning to `C/C=C(/C(=C/C)c1ccc(O)cc1)c1ccc(O)cc1`, the fluorescence, % of fluorescein control is 0.154% [at 18.6 µM].

As to `CN1C(=O)OC(C)(C)C1=O`, the outcome was inactive.

On to `O=C(/C=C/c1ccc(O)c(O)c1)O[C@@H]1C[C@@](OC(=O)/C=C/c2ccc(O)c(O)c2)(C(=O)O)C[C@@H](O)[C@@H]1O`, for which the call was inactive.

As for `C=CCc1ccccc1OCC(O)CNC(C)C` (stereo not given), the call was inactive.

As for `FC(F)(F)c1ccccc1Cl`, the call was inactive.

In the case of `OC[C@H]1O[C@@H](n2cnc3c(=S)nc[nH]c32)[C@H](O)[C@@H]1O`, the compound was called inactive.

Regarding `O[C@@H]1CO[C@H]2[C@@H]1OC[C@@H]2O`, the compound was classed as inactive.

As to `CC(O)c1ccccc1` (stereo not given), the compound was called inactive.

`Nc1nnc(-c2ccc([N+](=O)[O-])o2)o1`: the compound was called inactive.

For `CC/C=C1/OC(=O)c2ccccc21`, the result was inactive.

For the compound `O=C1c2ccccc2C(=O)c2c(O)c(O)cc(O)c21`, the outcome was inactive.

Consider `CC(=O)Nc1cc(S(=O)(=O)O)cc2cc(S(=O)(=O)O)c(N=Nc3ccccc3)c(O)c12`, for which the call was inactive.

For the compound `CC(C)=CCC1C(=O)N(c2ccccc2)N(c2ccccc2)C1=O`, the call was inactive.

On to `O=C1c2ccccc2C(=O)C1c1nc2ccccc2c(Br)c1O`, for which the compound was classed as inactive.

Consider `Cc1cc2c(OCC(CNC(C)(C)C)OC(=O)c3ccccc3)cccc2[nH]1` (stereo not given), for which the call was inactive.

As for `CC=C(Cl)Cl`, the compound was called inactive.

As to `C=C(C)CCCC(C)CCO` (stereo not given), the compound was called inactive.

As for `CCOc1cccc(-n2cc(C(=O)N3CCN(c4cc(C(=O)O)c5ccccc5c4)CC3)nc2-c2ccc(C)cc2)c1`, the compound was classed as inactive.

Take `CC(=O)[C@H]1[C@H](C#N)C[C@H]2[C@@H]3CC=C4C[C@@H](O)CC[C@]4(C)[C@H]3CC[C@@]21C`: the compound was called inactive.

Turning to `CC(=O)Nc1ccc(C)cc1C`, the outcome was inactive.

As for `O=C1Cc2ccccc2N1c1c(Cl)cccc1Cl`, the outcome was inactive.

`CCOC(=O)OC(C)OC(=O)[C@@H]1N2C(=O)[C@@H](NC(=O)[C@H](N)c3ccccc3)[C@H]2SC1(C)C` (stereo not given in full): the fluorescence, % of fluorescein control is 0.0265% [at 18.6 µM].

Take `CCCCCCNC(=O)n1cc(F)c(=O)[nH]c1=O`: the call was inactive.

In the case of `CN1CC(=O)N2[C@H](c3ccc4c(c3)OCO4)c3[nH]c4ccccc4c3C[C@@H]2C1=O`, the compound was called inactive.

As to `O=C(CCc1ccc(O)cc1)c1c(O)cc(O)cc1O`, the result was inactive.

For the compound `OCCN1CCN(CCCN2c3ccccc3Sc3ccc(Cl)cc32)CC1`, the fluorescence, % of fluorescein control was 0.0508% [at 18.6 µM].

For the compound `CC[N+](CC)(CCNC(=O)C(=O)NCC[N+](CC)(CC)Cc1ccccc1Cl)Cc1ccccc1Cl`, the result was inactive.

Regarding `Cc1ccccc1S`, the call was inactive.

Take `CCCCCCC(C)(C)C(=O)O`: the compound was called inactive.

Take `CN1C[C@H](C(=O)N[C@]2(C)O[C@@]3(O)[C@@H]4CCCN4C(=O)[C@H](Cc4ccccc4)N3C2=O)C[C@@H]2c3cccc4[nH]cc(c34)C[C@H]21`: the outcome was inactive.

For `C[C@@H](CN(C)C)CN1c2ccccc2Sc2ccccc21`, the fluorescence, % of fluorescein control is 0.0297% [at 18.6 µM].

For `CC1=Nc2ccc3ccccc3c2C1(C)C`, the compound was classed as inactive.

For `CC(C)(C)C(=O)C(=O)O`, the compound was classed as inactive.

Take `O=c1[nH]c2ccc(Cl)cc2o1`: the call was inactive.

Take `COc1ccccc1N1CCN(CCCCNC(=O)c2ccc(-c3ccc(C(C)=O)cc3)cc2)CC1`: the outcome was inactive.

Turning to `O=C(Cn1ccnc1[N+](=O)[O-])NCCO`, the outcome was inactive.

For `O=C1c2ccccc2C(=O)C1c1ccc(Br)cc1`, the call was inactive.

As for `Nc1nc2ccc([N+](=O)[O-])cc2s1`, the result was inactive.

Regarding `O=C1C(=O)c2ccccc2C(O)=C1C1CCC(c2ccc(Cl)cc2)CC1` (stereo not given), the fluorescence, % of fluorescein control is -0.0011% [at 18.6 µM].
